Source: PubChem BioAssay (EPA / NIEHS)
Active and inactive are the calls of the source. The calls were made as follows: active = hit-call score of the fitted dose curve at least 0.9, where 1 is the maximum; inactive = score below 0.9.

Experiment: BSK_4H_SRB: Viability Assessment in the BioMAP Diversity Plus: 4H Assay (AID 2283027);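 also: cells exposed to compound for 24 h before staining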;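 as to AC50: curves fitted both ways versus DMSO so AC50 may be loss or gain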
Conditions: primary human endothelial cells (HUVEC)
Method in brief: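 Absorbance at 560 nm of SRB-stained total protein served as the viability read-out in confluent primary human umbilical vein endothelium 24 h after chemical treatment. Curves were fitted bidirectionally against DMSO as negative control.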
For `CC(C)Nc1nc(Cl)nc(NC(C)C)n1`, the outcome was “inactive”.
In the case of `OC(c1ccc(Cl)cc1)(c1ccc(Cl)cc1)C(Cl)(Cl)Cl`, the AC50 is reported as 28.6 µM (active).
In the case of `CNC(=O)N(C)c1nnc(C(C)(C)C)s1`, the outcome is reported as “inactive”.
With `Cn1c(-c2ccccc2)cc(-c2ccccc2)[n+]1C` the AC50 was 1.65 µM (active).
In the case of `CC1(C)C(C(=O)OC(C#N)c2cccc(Oc3ccccc3)c2)C1(C)C` (stereo unspecified), the outcome is reported as “inactive”.
For `CCC(C)n1c(=O)[nH]c(C)c(Br)c1=O` (stereo unspecified), the outcome was “inactive”.
In the case of `COCC(=O)N(c1c(C)cccc1C)C(C)C(=O)OC` (stereo unspecified), the outcome is reported as “inactive”.
For `CSC(=O)c1c(C(F)F)nc(C(F)(F)F)c(C(=O)SC)c1CC(C)C`, the AC50 was 25.7 µM (active).
With `COP(=S)(OC)SCn1nnc2ccccc2c1=O` the outcome was “inactive”.
For `CCOc1nc(F)cc2nc(S(=O)(=O)Nc3c(Cl)cccc3Cl)nn12`, the outcome was “inactive”.
In the case of `COC(=O)NS(=O)(=O)c1ccc(N)cc1`, the outcome is reported as “inactive”.
For `Cc1ccc(N=CN(C)C=Nc2ccc(C)cc2C)c(C)c1`, the AC50 was 32.3 µM (active).
For `Clc1cccc(C(Cl)(Cl)Cl)n1`, the outcome was “inactive”.
For `O=C(O)c1c(Cl)ccc2cc(Cl)cnc12`, the outcome was “inactive”.
For `CC(C)(C)C(=O)C(Oc1ccc(Cl)cc1)n1cncn1` (stereo unspecified), the outcome was “inactive”.
In the case of `CN=C=S`, the outcome is reported as “inactive”.
With `CCOP(=S)(OCC)Oc1nc(Cl)n(C(C)C)n1` the outcome was “inactive”.
In the case of `Nc1cnn(-c2ccccc2)c(=O)c1Cl`, the outcome is reported as “inactive”.
In the case of `CC1(C)CON(Cc2ccccc2Cl)C1=O`, the outcome is reported as “inactive”.
For `CCCC(=NOCC)C1=C(O)CC(CC(C)SCC)CC1=O` (stereo unspecified), the outcome was “inactive”.
In the case of `CO/N=C(/C1=NOCCO1)c1ccccc1Oc1ncnc(Oc2ccccc2Cl)c1F`, the AC50 is reported as 8.6 µM (active).
With `CC1(C)CCC(=Cc2ccc(Cl)cc2)C1(O)Cn1cncn1` (stereo unspecified) the AC50 was 0.803 µM (active).
In the case of `Cc1cc(C)nc(Nc2ccccc2)n1`, the outcome is reported as “inactive”.
For `N#Cc1c[nH]cc1-c1cccc2c1OC(F)(F)O2`, the AC50 was 6.27 µM (active).
In the case of `COc1cc(Cl)c(OC)cc1Cl`, the AC50 is reported as 3.09 µM (active).
In the case of `CC(C)NC(=O)N1CC(=O)N(c2cc(Cl)cc(Cl)c2)C1=O`, the outcome is reported as “inactive”.
With `CCCCC(C#N)(Cn1cncn1)c1ccc(Cl)cc1` (stereo unspecified) the outcome was “inactive”.
In the case of `CC(C)C1(C)N=C(c2ncccc2C(=O)O)NC1=O` (stereo unspecified), the AC50 is reported as 0.454 µM (active).
With `CC1(C)C(C=C(Cl)Cl)C1C(=O)OC(C#N)c1cccc(Oc2ccccc2)c1` (stereo unspecified) the AC50 was 14 µM (active).
For `CCCCC(O)(Cn1cncn1)c1ccc(Cl)cc1Cl` (stereo unspecified), the AC50 was 14.3 µM (active).
For `Cc1nc(N(C)C)nc(OC(=O)N(C)C)c1C`, the outcome was “inactive”.
With `Clc1nc(Cl)nc(Nc2ccccc2Cl)n1` the outcome was “inactive”.
In the case of `COC(=O)N(C(=O)N1CO[C@@]2(C(=O)OC)Cc3cc(Cl)ccc3C2=N1)c1ccc(OC(F)(F)F)cc1`, the AC50 is reported as 7.13 µM (active).
With `Nc1c(Cl)c(F)nc(OCC(=O)O)c1Cl` the outcome was “inactive”.
In the case of `CCOP(=O)(OCC)Oc1nc(Cl)c(Cl)cc1Cl`, the AC50 is reported as 12.4 µM (active).
In the case of `COc1ccc(-c2ccccc2)cc1NNC(=O)OC(C)C`, the outcome is reported as “inactive”.
